Experimental findings from PMC12431657, “Discovery and mechanistic insights of dibenzoylmethane as a broad spectrum inhibitor of coronavirus” (PLOS Pathogens, 2025) are described below.

The test system of the assay is HCoV-OC43. More on the design: species or system RD; HTS, protection from HCoV-OC43 induced cell death, luminescent cell viability (CellCounting-Lite 2.0), inhibition rate. The conditions noted are these: 24 h post infection, 1 h compound pre-incubation, 10 µM, inhibitor.

Like-named read-outs stand apart in the source and are kept apart here. The whole screen tested about 3,300 compounds, of which about 60 (2%) showed an effect of 50% or more. The entries come from a sample that favours strong results as a whole.

For the molecule `C[S+]([O-])CCCC/C(=N\OS(=O)(=O)O)S[C@@H]1O[C@H](CO)[C@@H](O)[C@H](O)[C@H]1O` (stereo partly drawn) [Glucoraphanin], the “OC43 Inhibition rate” value is given as -2.3%.
Same read-out and setting: the figure for `CC(C)=CCC[C@](C)(O)[C@H]1CC[C@]2(C)[C@@H]1[C@H](O)C[C@@H]1[C@@]3(C)CC[C@H](O)C(C)(C)[C@@H]3[C@@H](O[C@@H]3O[C@H](CO)[C@@H](O)[C@H](O)[C@H]3O[C@@H]3OC[C@@H](O)[C@H](O)[C@H]3O)C[C@]12C` [Notoginsenoside R2] is 0.5%; for `CSSSC` [Dimethyl trisulfide] it is -0.3%; for `COc1ccc2cc3[n+](cc2c1O)CCc1cc2c(cc1-3)OCO2` [Berberrubine (chloride)] it is -0.4%.
Still for that read-out and setting: the figure for `CC1(C)O[C@H]1COc1c2ccoc2cc2oc(=O)ccc12` [Oxypeucedanin] is 0.5%; for `C[C@@H]1O[C@@H](O[C@@H]2C(=O)c3c(O)cc(O)cc3O[C@@H]2c2ccc(O)c(O)c2)[C@H](O)[C@H](O)[C@H]1O` [Isoastilbin] it is 4.2%; for `C/C=C/C[C@@H](C)[C@@H](O)[C@H]1C(=O)N[C@@H](C(C)C)C(=O)N(C)CC(=O)N(C)[C@@H](CC(C)C)C(=O)N[C@@H](C(C)C)C(=O)N(C)[C@@H](CC(C)C)C(=O)N[C@@H](C)C(=O)N[C@H](C)C(=O)N(C)[C@@H](CC(C)C)C(=O)N(C)[C@@H](CC(C)C)C(=O)N(C)[C@@H](C(C)C)C(=O)N1C` [Cyclosporin D] it is 68%.
Same read-out and setting: the figure for `O=C1O[C@H]([C@@H](O)CO)C(O)=C1OP(=O)(O)O` [L-Ascorbic acid 2-phosphate (trisodium)] is 9.8%.
In the case of `CCCCCCCCCCCCCCCCCCC(=O)O` [Nonadecanoic acid], the “OC43 Inhibition rate” value is given as -0.5%.
For `CC(C)=CCC1=CC(=O)c2ccccc2C1=O` [Deoxylapachol], the “OC43 Inhibition rate” value is listed as 3.8%.
On the same count and under the same terms, as for `CC(C)=CCC1=C(O)C(=O)c2ccccc2C1=O` [Lapachol], the figure is 27.9%.
Still for that read-out and setting: as for `COC(=O)C1=C(O)c2ccccc2C(=O)[C@]1(CC=C(C)C)C1=CC(=O)c2ccccc2C1=O` [Rubipodanone A], the figure is 58.8%.
Regarding `Nc1ncnc2c1ncn2[C@@H]1O[C@H](COP(=O)(O)O)[C@@H](O)[C@H]1O` [Adenosine monophosphate], the “OC43 Inhibition rate” value (OC43 Inhibition rate, 24 h) is given as 0%.
With `C1CCN2C[C@H]3C[C@H](CN4CCCC[C@@H]34)[C@H]2C1` [(+)-Sparteine], for the setting “OC43 Inhibition rate, 24 h”, the “OC43 Inhibition rate” value was 6%.
Regarding `C=C(C)[C@H](CC=C(C)C)Cc1c(O)cc(O)c2c1O[C@H](c1ccc(O)cc1O)CC2=O` [sophoraflavanone G], the “OC43 Inhibition rate” value worked out at 39.8%.
Same read-out and setting: as for `C=C(C)[C@H](CC=C(C)C)Cc1c(O)cc(OC)c2c1O[C@H](c1ccc(O)cc1O)CC2=O` [Kurarinone], the figure is 0%; as for `C=C(C)[C@H](CC=C(C)C)Cc1c(O)cc(OC)c2c1O[C@H](c1ccc(O)cc1OC)CC2=O` [(2S)-2'-Methoxykurarinone], 98.5%.
Same read-out and setting: the figure for `CC1(C)CC[C@]2(C(=O)O[C@@H]3O[C@H](CO)[C@@H](O)[C@H](O)[C@H]3O)CC[C@]3(C)C(=CC[C@@H]4[C@@]5(C)CC[C@H](O[C@@H]6O[C@H](C(=O)O)[C@@H](O)[C@H](O)[C@H]6O[C@H]6OC[C@@H](O)[C@H](O)[C@H]6O)C(C)(C)[C@@H]5CC[C@]43C)[C@@H]2C1` [Pseudoginsenoside RT1] is 0.7%; for `O=c1c2cc(O[C@@H]3O[C@H](CO)[C@@H](O)[C@H](O)[C@H]3O)c(O)cc2oc2cc(O)c([C@@H]3O[C@H](CO)[C@@H](O)[C@H](O)[C@H]3O)c(O)c12` [Neomangiferin] it is 3%; for `COC[C@@H](Cc1ccc(OC)c(OC)c1)[C@@H](COC)Cc1ccc(OC)c(OC)c1` [Phyllanthin] it is 0.2%.
Still for that read-out and setting: the figure for `C/C=C(/C)C(=O)O[C@H]1C(C)=C[C@]23C(=O)[C@@H](C=C4COC(C)(C)O[C@H]4[C@]12O)[C@H]1[C@@H](C[C@H]3C)C1(C)C` [Ingenol-5,20-acetonide-3-O-angelate] is 69.8%; for `CC1=C[C@]23C(=O)[C@@H](C=C4COC(C)(C)O[C@H]4C2(O)[C@H]1O)[C@H]1[C@@H](C[C@H]3C)C1(C)C` (stereo partly drawn) [Ingenol-5,20-acetonide] it is -2.5%; for `C/C=C(/C)C(=O)O[C@H]1C(C)=C[C@]23C(=O)[C@@H](C=C(CO)[C@@H](O)[C@]12O)[C@H]1[C@@H](C[C@H]3C)C1(C)C` [Ingenol Mebutate] it is 1.1%.
For the molecule `Cc1cc(=O)c2c(O)c3c(cc2o1)OC(C)(C)[C@@H](O[C@@H]1O[C@H](CO)[C@@H](O)[C@H](O)[C@H]1O)C3` [Sec-O-Glucosylhamaudol], the “OC43 Inhibition rate” value was -0.4%.
